Screening results (PubChem BioAssay)
Pf growth 96h: P. falciparum growth inhibition at 96 hour, primary screen for plastid delayed-death inhibitors. P. falciparum luciferase reporter growth, 96 h. Potency, µM (titrated, usually from 28.7 µM), actives largely listed as inhibitors. 6.9% of 320,000 active; active means well fitted inhibition curve with a large enough effect; inconclusive means small, poorly fitted or top-dose-only effect, or another doubt; inactive means no such curve, though single readings can be large or run the other way
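Compounds incubated with erythrocytes infected by luciferase-expressing P. falciparum (2% hematocrit, 0.05% parasitemia final) for 96 hours, 37 C in 5% CO2. Growth inhibition scored as decreased luciferase luminescence.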
Pf growth 48h: P. falciparum growth inhibition at 48 hours (one generation). P. falciparum luciferase growth in erythrocytes, 48 h. Potency, µM (highest dose often 28.7 µM), most hits filed as inhibitors. 5.9% of 310,000 active. AID 504832; active means well fitted inhibition curve with a large enough effect; inconclusive means small, poorly fitted or top-dose-only effect, or another doubt; inactive means no such curve, though single readings can be large or run the other way
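Luminescence readout; reporter = integrated firefly luciferase in P. falciparum. RBC culture at 2% hematocrit, 0.1% parasitemia final, 37 C/5% CO2; decreased signal taken as growth inhibition.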
Cycloheximide cs: counter-screen for Shiga toxin inhibitors: cycloheximide protein synthesis inhibition. cell reporter, cycloheximide protein synthesis inhibition counterscreen. max response, %. 12% of 300,000 active; in the data active means max response mostly above about 13%, no sharp cut-off; inactive means mostly below about 14%; further: read at 38.3 µM for the half of the compounds with a filed dose
Shiga toxin inh: inhibitors of Shiga toxin in Vero cells. Vero cells, Shiga toxin protein synthesis inhibition reporter. AID 2315. 9.2% of 290,000 active. inhibition, % at 38.7 µM; in the data active means inhibition mostly above about 28%, no sharp cut-off; inactive means mostly below about 43%
SARS PLpro yeast: inhibitors of SARS-CoV papain-like protease in yeast; 0.19% of 330,000 active; Potency, µM (titrated, usually from 32.9 µM), actives largely listed as activators; AID 485353; S. cerevisiae expressing SARS-CoV PLpro, growth rescue; further: nearly all actives have a fitted effect of over 55% in size
NS1 inh: blocks influenza NS1 protein function; Potency, µM (titrated, usually from 46.1 µM); 0.4% of 270,000 active; AID 2326; further: actives are rising curves; nearly all actives have a fitted effect of over 50% in size
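Compounds were scored for reversing the slow growth caused by influenza A NS1 in S. cerevisiae, measured by optical density at 600 nm. Assay medium contained 2% galactose at pH 6.0; NS1-free yeast of the same strain were the positive control.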
Large screens that a line does not name were inactive. Hits are enriched below; roughly 21% of the tested compounds scored in any of these assays. Unless noted, the call rests on the fitted dose curve.

CCOC(=O)c1cnc2ccc(OCC)cc2c1NCCN1CCOCC1	Pf growth 96h inconclusive, Pf growth 48h inconclusive
Nc1c2c(nc3ccccc13)CCCC2=O	Cycloheximide cs 16.5
CN(C)c1ccc(C=C(c2nnnn2-c2ccccc2)c2nnnn2-c2ccccc2)cc1	Pf growth 48h 9.3µM
O=C(CC1CC2CCC1C2)N1CCN(S(=O)(=O)c2ccccc2C(F)(F)F)CC1 (configuration not stated)	Pf growth 96h inconclusive, Pf growth 48h 12µM (no result: Cycloheximide cs, Shiga toxin inh, NS1 inh)
Cc1ccccc1Cn1nc(C)c(NC(=O)c2noc3c2CCCC3)c1C	Pf growth 96h inconclusive, Pf growth 48h inconclusive
c1ccc(-n2cnnc2SCc2cn3ccsc3n2)cc1	none
c1ccc(CNc2nc(-c3cccnc3)cs2)cc1	Pf growth 48h inconclusive, Cycloheximide cs 34.1
N/C(=N\OC(=O)CCC1CCCCC1)c1cccnc1	Cycloheximide cs 17, Shiga toxin inh 35
C/C(=N\NC(=O)CN(c1ccccc1)S(=O)(=O)c1ccccc1[N+](=O)[O-])C(C)(C)C	Pf growth 96h 12µM, Pf growth 48h inconclusive
Cc1nc2ccc(C(=O)Nc3cccc([N+](=O)[O-])c3)cc2s1	Pf growth 48h inconclusive, Cycloheximide cs 30, Shiga toxin inh 101
N/C(=N\OC(=O)CCCOc1ccc(Cl)cc1Cl)c1ccccn1	Pf growth 96h inconclusive
Clc1ccccc1/C=N/Nc1cc(N2CCOCC2)ncn1	Pf growth 96h 8.3µM
CCn1cc(C2=NOC(C(=O)Nc3cc(C)nn3-c3ccccc3)C2)c(C)n1 (configuration not stated)	none
COc1ccc(C=O)cc1CSc1ccccn1	Cycloheximide cs 11
CCSC(N)=Nc1ccc(C(F)(F)F)cc1	none (no result: Pf growth 96h, Pf growth 48h, Cycloheximide cs, Shiga toxin inh, SARS PLpro yeast)
COc1ccc(-c2nnc3n(CCc4ccccc4)c(=O)c4ccccc4n23)cc1OC	Pf growth 96h 12µM
Cc1ccc(-n2cc(C(=O)c3ccc(F)cc3)nn2)cc1Cl	Cycloheximide cs 37, Shiga toxin inh 75
Cc1cccnc1NC(=O)c1ccc(OCc2c(C)noc2C)cc1	Cycloheximide cs 21.9, Shiga toxin inh 52.4
COC(=O)c1sccc1NC(=O)CC1C(=O)NCCN1C(=O)Nc1ccc(C(F)(F)F)cc1 (configuration not stated)	none
C/C(=N\NC(=O)CNC(=O)c1ccco1)c1ccc(Br)cc1	none
COc1ccc(C(=O)NC(C)c2nc3ccccc3n2C)cc1OC (configuration not stated)	none
O=C(CCNC(=O)c1ccco1)NCc1ccc(C(=O)O)cc1	none (no result: Pf growth 96h, Pf growth 48h, Cycloheximide cs, Shiga toxin inh, NS1 inh)
N#C/C(=N\Nc1ccc([N+](=O)[O-])cc1)C(=N)N1CCOCC1	Cycloheximide cs 46, Shiga toxin inh 69
CN(C)c1ccc(C(=O)NCc2ccc3c(c2)OCO3)cc1	none
COCCCNC(c1ccccc1)c1ccncc1 (configuration not stated)	Pf growth 96h 2.62µM
COc1ccc(NC(=O)/C(Cl)=C(/Cl)S(=O)(=O)Cc2ccccc2)cn1	Cycloheximide cs 46, Shiga toxin inh 101 (no result: Pf growth 48h)
CN(C)c1nc(F)c(F)c(S(=O)(=O)c2ccccc2)c1F	none
O=C(O)COCC(=O)NCc1csc2ccccc12	none
N#C/C(=C\c1c(N2CCCCCC2)nc2ccccn2c1=O)C(=O)NCc1ccco1	Pf growth 96h inconclusive, Pf growth 48h inconclusive, Cycloheximide cs 38
O=C(CSc1nnc(-c2c[nH]c3ccccc23)o1)N1CCCCC1	Pf growth 96h inconclusive, Cycloheximide cs 25.8, Shiga toxin inh 69.7
COc1cccc(NC(=O)Cc2nc(-c3ccccc3)sc2-c2ccc(C)cc2)c1	Pf growth 96h 10µM, Pf growth 48h inconclusive, Cycloheximide cs 28, Shiga toxin inh 51
COc1ccccc1N1CCN(c2ccc3ccccc3n2)CC1	Cycloheximide cs 45, Shiga toxin inh 70
O=C(COc1ccc(S(=O)(=O)NC2CCCCC2)cc1)NC1CCCC1	none
O=C(NNC(=S)NC(=O)c1cccnc1)c1ccc(F)cc1	Cycloheximide cs 27.9, Shiga toxin inh 39.4
c1ccc(Nc2nnc(-c3cccnc3)s2)cc1	Cycloheximide cs 42.1, Shiga toxin inh 69.0 (no result: Pf growth 48h)
O=S(=O)(O)c1nc2ccccc2[nH]1	none
CC1(C)S[C@@H]2[C@H](NC(=O)COc3ccccc3)C(=O)N2C1C(=O)OCc1cc2ccccc2n1S(=O)(=O)c1ccccc1 (some centres not stated)	Pf growth 96h 13.1µM
Cc1ccc(N=C(c2cccs2)N2CCOCC2)cc1	Cycloheximide cs 15, Shiga toxin inh 59 (no result: Pf growth 96h)
Cc1ccc(NC(=O)c2cc(-c3cccs3)on2)cc1	Cycloheximide cs 38, Shiga toxin inh 131
CCOC(=O)c1nnsc1N	none
CC(C)c1ccc(S(=O)(=O)N2CCN(C(=O)Cc3ccsc3)CC2)cc1	Pf growth 96h inconclusive, Pf growth 48h inconclusive (no result: Cycloheximide cs, Shiga toxin inh, NS1 inh)
C#CCOCCOCCOCCNc1nc(N2CCOCC2)nc(N2CCN(C(=O)[C@H](Cc3ccc(O)cc3)n3cc([C@@H](N)CC(C)C)nn3)CC2)n1	Pf growth 96h 11.7µM, Pf growth 48h 5.22µM
Cc1cccc(C)c1NC(=O)C(C)Sc1n[nH]c(-c2ccncc2)n1 (configuration not stated)	none
Oc1ccc(/C=N\Nc2cc(N3CCOCC3)nc(N3CCOCC3)n2)c(O)c1	Pf growth 96h inconclusive, Pf growth 48h inconclusive
COc1ccccc1C(=O)O[C@H]1[C@H](Cc2ccccc2)NS(=O)(=O)[C@H]2C[C@@H]3C=C[C@]12O3	Pf growth 96h 5.86µM, Pf growth 48h inconclusive (no result: Cycloheximide cs, Shiga toxin inh, NS1 inh)
CCn1c(=N)c(S(=O)(=O)c2ccc(C)cc2)cc2c(=O)n3ccccc3nc21	Pf growth 96h inconclusive
Cc1ccc(S(=O)(=O)NCC(=O)N(CC(=O)NCC2CCCO2)Cc2ccccc2)cc1 (configuration not stated)	none
CC1(c2ccccc2)CC(c2ccccc2)=Nc2ccccc2N1 (configuration not stated)	Pf growth 48h inconclusive, Cycloheximide cs 57, Shiga toxin inh 91
COCc1nc(-c2ccc(-c3ccc(C)cc3)nc2OC)no1	Pf growth 96h inconclusive, Cycloheximide cs 33, Shiga toxin inh 116
CN1C(=O)C(C)(C)c2cc(S(=O)(=O)N3CCC(C(=O)NCc4ccccc4Cl)CC3)ccc21	Pf growth 48h inconclusive
